Among the test systems are NCI-H23 lung; NCI-H226 lung; NCI-H322M lung; HOP-62 NSCLC; NCI-H460 lung; HOP-92 NSCLC; NCI-H522 lung; A549/ATCC NSCLC; 786-0 renal; COLO 205 colon; DU-145 prostate; K-562 leukemia; MALME-3M melanoma; MDA-MB-231 breast; RXF 393 renal; SF-268 CNS; SF-295 CNS; SF-539 CNS; UACC-257 melanoma; M14 melanoma.
Experiment in all cases: NCI-60 one-dose screen, 48 h (100 = growth as untreated, 0 = no growth, -100 = all killed)
Details in all cases: 10 µM unless noted

Each structure is given as a SMILES string. This is part of a sample that, as a whole, favours compounds with a hit. Of some 83,000 tested, about 20% had one in any assay.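 In brief: 96-well plates, 48 h treatment, single concentration, percent growth endpoint.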 A number with no mark means an inactive call. The source made the active and inactive calls. How the source made its calls: active means growth percent below 10; inactive means the rest.

Regarding `C=CCN=c1sc(-c2ccc3ccccc3c2)cn1NC(=O)c1cc2ccc1CCc1ccc(cc1)CC2`, the growth in the test on NCI-H23 lung is 55.8%; in the test with NCI-H226 lung, 75.2%; with NCI-H322M lung, 97.6%; in the test with HOP-62 NSCLC it was 75.2%; in the test on NCI-H460 lung, 52.3%; in the test on HOP-92 NSCLC, 59.6%. The growth is 76.4% in the test on NCI-H522 lung; 56.1% in the test with A549/ATCC NSCLC; 70.1% in the test on 786-0 renal; 44.5% in the test with COLO 205 colon; 75% in the test with DU-145 prostate; 35% in the test with K-562 leukemia. Further, the growth is 76.7% with MALME-3M melanoma; 92.9% in the test on MDA-MB-231 breast; 74.1% in the test on RXF 393 renal; 62.3% in the test on SF-268 CNS; 46% in the test with SF-295 CNS; 77.9% in the test on SF-539 CNS. Further, the results for the growth in the test with UACC-257 melanoma and with M14 melanoma were 48.7% and 75.6%, respectively.
Turning to `N=C(N)c1ccc(-c2ccc(-c3ccccc3)o2)o1`, the growth in the test with NCI-H23 lung was 49.6%; with NCI-H226 lung, 78.5%; in the test on NCI-H322M lung, 60.3%; with HOP-62 NSCLC it was 46.9%; with NCI-H460 lung it was 6.8% (active); in the test on HOP-92 NSCLC, 24.2%. Moreover, the growth with NCI-H522 lung is 50.5%; with A549/ATCC NSCLC it was 26.2%; in the test on 786-0 renal, 33.4%; in the test with COLO 205 colon it was -73.1% (active); in the test with DU-145 prostate, 46.3%; with K-562 leukemia, 9.73% (active). Further, the growth is 50.3% in the test on MALME-3M melanoma; 29.8% in the test with MDA-MB-231 breast; 47% with RXF 393 renal; 38.1% in the test with SF-268 CNS; 44% with SF-295 CNS; 35.3% in the test on SF-539 CNS. Further, the growth in the test with UACC-257 melanoma is 69.3%; in the test on M14 melanoma, 14.1%.
As for `O=C(/C=C/c1cn(-c2ccccc2)nc1-c1ccccc1)CCC(=O)NO`, the growth in the test on NCI-H23 lung is 99.3%; in the test with NCI-H226 lung it was 93.9%; with NCI-H322M lung, 106%; in the test on HOP-62 NSCLC, 93.3%; in the test on NCI-H460 lung, 113%; in the test with HOP-92 NSCLC, 109%. For the same compound, the growth is 79.5% in the test with NCI-H522 lung; 91.5% with A549/ATCC NSCLC; 97.3% with 786-0 renal; 107% with COLO 205 colon; 112% in the test on DU-145 prostate; 99.6% with K-562 leukemia. The growth was 104% in the test on MALME-3M melanoma; 105% in the test with MDA-MB-231 breast; 102% in the test with RXF 393 renal; 97% in the test on SF-268 CNS; 96.1% with SF-295 CNS; 113% in the test with SF-539 CNS. The growth in the test with UACC-257 melanoma is 92.7%; in the test on M14 melanoma, 100%.
As for `COc1ccc(C(=O)C/C(=C\c2ccc(O)c(OC)c2)C(=O)NN)cc1`, the growth is 68.9% in the test with NCI-H23 lung; 91.7% in the test on NCI-H226 lung; 82% with NCI-H322M lung; 67.4% in the test on HOP-62 NSCLC; 43.6% with NCI-H460 lung; 69.5% with HOP-92 NSCLC. In addition, the growth is 52.1% in the test on NCI-H522 lung; 80% with A549/ATCC NSCLC; 112% in the test on 786-0 renal; 106% in the test with COLO 205 colon; 101% with DU-145 prostate; 47.2% with K-562 leukemia. Also, the growth was 93.4% in the test on MALME-3M melanoma; 65.4% with MDA-MB-231 breast; 107% in the test with RXF 393 renal; 92.4% in the test with SF-268 CNS; 102% in the test with SF-295 CNS; 80.8% with SF-539 CNS. Besides, the growth was 81.5% with UACC-257 melanoma and 91.5% in the test with M14 melanoma.
On to `O=S(=O)(NCCNc1nccc(-c2c(-c3ccc(F)c(O)c3)nc3sccn23)n1)c1ccc(Cl)cc1`, for which the growth in the test on NCI-H23 lung was 42.1%; in the test on NCI-H226 lung it was 24.2%; in the test with NCI-H322M lung, 55.8%; with HOP-62 NSCLC it was 60.2%; with NCI-H460 lung, 27%; in the test with HOP-92 NSCLC it was 45%. Moreover, the growth in the test on NCI-H522 lung was 22.2%; in the test on A549/ATCC NSCLC, 25.7%; in the test on 786-0 renal, 38.3%; with COLO 205 colon it was 17.6%; in the test with DU-145 prostate it was 44%; in the test with K-562 leukemia, 15.7%. The growth with MALME-3M melanoma was 20.6%; in the test on MDA-MB-231 breast, 50.1%; in the test with RXF 393 renal, 25%; in the test with SF-268 CNS it was 32.3%; in the test on SF-295 CNS, 29.5%; in the test with SF-539 CNS, 43%. The growth with UACC-257 melanoma is 32.9%; in the test on M14 melanoma it was 27.5%.
Take `Oc1nc(NCc2ccccc2)sc1/C=C1\C=Nc2ncccc21`: the growth in the test with NCI-H23 lung was 51.9%; in the test with NCI-H226 lung it was 62.3%; in the test with NCI-H322M lung, 61.9%; in the test with HOP-62 NSCLC, 56.1%; with NCI-H460 lung, 81.9%; with HOP-92 NSCLC it was 28.8%. The growth with NCI-H522 lung is 35.2%; with A549/ATCC NSCLC, 76.9%; in the test with 786-0 renal it was 62.8%; in the test with COLO 205 colon, 34.2%; in the test with DU-145 prostate, 56.5%; with K-562 leukemia it was 80.7%. In addition, the growth in the test on MALME-3M melanoma was 129%; with MDA-MB-231 breast, 83.8%; in the test on RXF 393 renal, -14.1% (active); in the test on SF-268 CNS, 52.3%; in the test on SF-295 CNS, 73.7%; in the test on SF-539 CNS, 23.3%. Besides, the growth in the test on UACC-257 melanoma is 71.3%; in the test on M14 melanoma, 80.1%.
`CCCc1cc(=O)oc2c(C(=O)CC(C)C)c(O)c(CC=C(C)C)c(O)c12`: the growth with NCI-H23 lung is -29.1% (active); in the test with NCI-H226 lung, 23.5%; in the test with NCI-H322M lung, 22.3%; in the test on HOP-62 NSCLC it was 51.1%; in the test with NCI-H460 lung, 15.8%; in the test on HOP-92 NSCLC, -25.5% (active). Further, the growth with NCI-H522 lung was 16%; with A549/ATCC NSCLC it was 23.8%; with 786-0 renal it was 29.2%; with COLO 205 colon, 50.3%; in the test on DU-145 prostate it was 31.3%; in the test with K-562 leukemia, 14.3%. Further, the growth in the test on MALME-3M melanoma was -6.82% (active); in the test on MDA-MB-231 breast, -15.9% (active); with RXF 393 renal it was 27.3%; with SF-268 CNS, 26.5%; with SF-295 CNS, 17.8%; with SF-539 CNS, 42.2%. Further, the values for the growth with UACC-257 melanoma and in the test with M14 melanoma were 22.7% and 33.6%, respectively.

Values taken from PubChem BioAssay (NCI).
